As usually defined, the Inhibition is the percentage by which the read-out fell short of the control. High values mean a response far below the control, low ones a response near the control.

In the test the test system is Plasmodium falciparum. Kind of test: GSK_TCMDC: Inhibition of Plasmodium falciparum 3D7 in whole red blood cells, using parasite LDH activity as an index of growth. Test compounds present at 2uM. Type of test: functional.
In turn, `Br.CCC1N=C(N)N=C(N)N1OCCCOc1c(Cl)cc(Cl)cc1Cl` (stereo unspecified) returned an Inhibition of 95%.

For `Cc1cc(-c2ccc3c(c2)CCN(CCC2CCC(NC(=O)/C=C/c4ccccc4F)CC2)CC3)on1.Cl` (stereo unspecified), the Inhibition turned out to be 94%.

Consider `CN1CCN(Cc2ccc(-c3ccc4c(Nc5ccc(Oc6ccccc6)cc5)ccnc4c3)o2)CC1`, for which the Inhibition was 99%.

In turn, `CC(C)N(Cc1cnc2nc(N)nc(N)c2n1)c1ccc(Cl)c(Cl)c1` yielded an Inhibition of 100%.

`O=C(CCc1cccnc1)Nc1cccc(-c2ccc(-c3nc4cc(C(F)(F)F)ccc4[nH]3)cc2)c1` yielded an Inhibition of 93%.

Take `Cl.N#CC1(CCCNCCc2ccc(O)cc2)CCCc2c(O)cccc21` (stereo unspecified): the Inhibition is 95%.

For the molecule `N#Cc1ccc(-c2ccc(C(=O)NCCCCN3CCC(c4cc(Br)c5c(c4OCC(N)=O)CCCC5)CC3)cc2)cc1`, the Inhibition was 100%.

`COc1cc(CN2CCC(NC(=O)[C@H](Cc3ccccc3)NC(=O)Nc3ccc(Oc4ccccc4)cc3)C2)ccc1O` (stereo partly specified) yielded an Inhibition of 92%.

In turn, `CS(=O)(=O)c1ccc(CNCc2ccc(-c3cccc(-c4nc5cc(F)ccc5[nH]4)c3)cc2)cc1.O=C(O)C(F)(F)F` returned an Inhibition of 100%.

With `CCNC(=O)Nc1ccc(N(C)c2ccnc(NC3CC3)n2)cc1`, the Inhibition turned out to be 100%.

Consider `Cc1ccc2c(c1)c(-c1ccccc1)c(-c1ccccc1)n2CC(O)CN1CCN(CC=Cc2ccccc2)CC1` (stereo unspecified), for which the Inhibition was 98%.

`COC(=O)c1cccc(CNCc2cccc(-c3cccc(-c4nc5cccc(C)c5[nH]4)c3)c2)c1.O=C(O)C(F)(F)F` gave an Inhibition of 100%.

As to `CCN(CC)/C(=N\CCCCCC/N=C(\NC(=N)c1ccc(Cl)cc1)N(CC)CC)NC(=N)c1ccc(Cl)cc1`, the Inhibition came out at 97%.

Molecule `CCN(CC)CCN(Cc1ccc(-c2ccc(C(F)(F)F)cc2)cc1)C(=O)CN1C(CCc2cccc(F)c2F)=NS(=O)(=O)c2ccccc21` yielded an Inhibition of 100%.

`CC(C)(C)CNCC(C)(C)c1nc(-c2ccc(Cl)c(O)c2)c(-c2ccncc2)[nH]1.Cl` displayed an Inhibition of 100%.

Molecule `Cc1cc(NC(=O)NCCN2CCC(NS(=O)(=O)c3ccccc3F)CC2)c2ccccc2n1` gave an Inhibition of 81%.

Molecule `CCCCCN1CCCC(NS(=O)(=O)c2ccc(C(=O)Nc3cccc(C(F)(F)F)c3)cc2)C1.O=C(O)C(F)(F)F` (stereo unspecified) registered an Inhibition of 97%.

As to `O=C1OC2(CCN(C(=O)c3ccc(-n4cnnn4)cc3)CC2)CN1Cc1ccc(Cl)c(Cl)c1`, the Inhibition is given as 97%.

`c1ccc(COc2ccc(COc3ccc(Cn4ccnc4)cc3)cc2)cc1` came in with an Inhibition of 86%.

With `C=CCOC(=O)N1CCC(CNCc2cccc(-c3cccc(-c4nc5cccc(C)c5[nH]4)c3)c2)C1.O=C(O)C(F)(F)F` (stereo unspecified), the Inhibition amounted to 100%.

For the molecule `Br.CCCN(CCCCCCN(CCC)CCc1ccc(O)c(O)c1)CCc1ccc(O)cc1`, the Inhibition was determined as 90%.

Turning to `CC(C)NCc1ccc(-c2ccc(NC(=O)c3cccc(Cl)c3)cc2)cc1.O=C(O)C(F)(F)F`, the Inhibition was 100%.

The molecule `Cc1[nH]c2ccc(-c3ccc(N(C)C)cc3)cc2c(=O)c1Cl` came in with an Inhibition of 97%.

The molecule `Cc1cc(NCC2CCN(CC3CCCCC3)C2)nc(Nc2ccc(Br)cc2)n1` (stereo unspecified) showed an Inhibition of 100%.

Consider `Fc1ccc2[nH]c(-c3cccc(-c4ccc(CN5CCN(c6cnccn6)CC5)cc4)c3)nc2c1.O=C(O)C(F)(F)F`, for which the Inhibition is recorded as 96%.

In the case of `Cc1cc(NCCc2ccccc2)nc(NC(=N)Nc2ccccc2Cl)n1`, the Inhibition stood at 100%.

In the case of `Cc1cc(NCCC(=O)NCCOc2ccccc2)nc(NCCc2ccc(F)cc2)n1.O=C(O)C(F)(F)F`, the Inhibition is 97%.

For the molecule `O=C(Nc1cccc(CN2CCN(C(=O)c3cccc(Cl)c3)CC2)c1)c1ccco1.O=C(O)C(F)(F)F`, the Inhibition is listed as 96%.

Molecule `O=C(Nc1ccc(Cl)c(C(F)(F)F)c1)c1ccc(C(=O)Nc2ccc(Cl)c(C(F)(F)F)c2)cc1` displayed an Inhibition of 88%.

For the molecule `Cl.Clc1ccc(CCNCCCCCCNCCc2ccc3c(c2)OCO3)cc1`, the Inhibition turned out to be 91%.

With `CCCNC(=O)C1Cc2cc(OC)c(OC)cc2C2(N1)C(=O)N(Cc1cccc(OC)c1)c1ccccc12` (stereo unspecified), the Inhibition turned out to be 91%.

In turn, `Cc1ccc(NC(=O)NC2CCN(CCCCCNC(=O)/C=C/c3ccc(Cl)c(Cl)c3)CC2)cc1C` displayed an Inhibition of 100%.

With `Fc1ccc(Nc2ccnc3cc(-c4cccc(CNCCN5CCOCC5)c4)ccc23)c(Cl)c1`, the Inhibition worked out at 100%.

`Cc1csc(-c2nonc2NC(=O)COc2ccccc2C(C)C)n1` displayed an Inhibition of 90%.

`O=C(Nc1ccc(-c2ccccc2)cc1)Nc1cccc(Cn2cnc(N3CCCNCC3)cc2=O)c1.O=C(O)C(F)(F)F` displayed an Inhibition of 88%.

`O=C(Nc1ccc(-c2cccc(-c3nc4ccccc4[nH]3)c2)cc1)c1cnn2cccnc12` gave an Inhibition of 99%.

For the origin of these results see ChEMBL document CHEMBL1157539, “Thousands of chemical starting points for antimalarial lead identification” (Nature, 2010).
